Mcl-1 Bim block: inhibitors of Bim-Mcl-1 interaction, human. Bead-based flow cytometry, Bim peptide-Mcl-1 binding. inhibition, % at 10 µM. hit rate 0.1% among 190,000. Q07820; in the data active means inhibition above about 40%;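 further: 0% = no compound tracer wells and 100% = peptide blocker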
Hck-Nef inh: inhibitors of human Hck kinase activated by Nef. inhibition, % at 20 µM. Recombinant Hck-YEEI plus Nef, Z-Lyte FRET kinase assay. P08631. hit rate 0.68% among 220,000;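 active means Hck-Nef kinase inhibition above about 50%, limit read from the data; inactive means inhibition below that limit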;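 further: 0% = DMSO with Hck plus Nef and 100% = Hck alone without Nef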
14-3-3 Bad PPI: disrupts binding of bovine 14-3-3 zeta to phospho-Bad peptide; hit rate 0.71% among 220,000; P63103; TR-FRET 14-3-3zeta/Dy647-pBad peptide displacement, 1 h; inhibition, % at 21.7 µM;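 active means inhibition above about 70%, limit read from the data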;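 further: 0% = full 14-3-3 plus peptide FRET controls and 100% = background without 14-3-3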
eIF4E-4G inh: blocks eIF4E binding to eIF4G | hit rate 0.37% among 220,000 | TR-FRET eIF4E-eIF4GI(517-606) binding, 2 h | AID 782 | inhibition, % at 21.7 µM | P63073+Q04637;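 active means inhibition above about 30%, limit read from the data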;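 further: 0% = full FRET control wells and 100% = background wells lacking eIF4GI fragment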
Target sequence (P63073 whole entry, looked up, the tested form may be a part): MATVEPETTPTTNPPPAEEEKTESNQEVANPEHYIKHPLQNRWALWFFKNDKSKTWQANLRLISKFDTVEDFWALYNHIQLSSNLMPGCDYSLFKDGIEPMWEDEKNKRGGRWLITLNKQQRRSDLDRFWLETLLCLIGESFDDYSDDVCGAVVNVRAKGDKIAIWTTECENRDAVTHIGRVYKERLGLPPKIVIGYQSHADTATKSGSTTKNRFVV
Target sequence (Q04637 whole entry, looked up, the tested form may be a part): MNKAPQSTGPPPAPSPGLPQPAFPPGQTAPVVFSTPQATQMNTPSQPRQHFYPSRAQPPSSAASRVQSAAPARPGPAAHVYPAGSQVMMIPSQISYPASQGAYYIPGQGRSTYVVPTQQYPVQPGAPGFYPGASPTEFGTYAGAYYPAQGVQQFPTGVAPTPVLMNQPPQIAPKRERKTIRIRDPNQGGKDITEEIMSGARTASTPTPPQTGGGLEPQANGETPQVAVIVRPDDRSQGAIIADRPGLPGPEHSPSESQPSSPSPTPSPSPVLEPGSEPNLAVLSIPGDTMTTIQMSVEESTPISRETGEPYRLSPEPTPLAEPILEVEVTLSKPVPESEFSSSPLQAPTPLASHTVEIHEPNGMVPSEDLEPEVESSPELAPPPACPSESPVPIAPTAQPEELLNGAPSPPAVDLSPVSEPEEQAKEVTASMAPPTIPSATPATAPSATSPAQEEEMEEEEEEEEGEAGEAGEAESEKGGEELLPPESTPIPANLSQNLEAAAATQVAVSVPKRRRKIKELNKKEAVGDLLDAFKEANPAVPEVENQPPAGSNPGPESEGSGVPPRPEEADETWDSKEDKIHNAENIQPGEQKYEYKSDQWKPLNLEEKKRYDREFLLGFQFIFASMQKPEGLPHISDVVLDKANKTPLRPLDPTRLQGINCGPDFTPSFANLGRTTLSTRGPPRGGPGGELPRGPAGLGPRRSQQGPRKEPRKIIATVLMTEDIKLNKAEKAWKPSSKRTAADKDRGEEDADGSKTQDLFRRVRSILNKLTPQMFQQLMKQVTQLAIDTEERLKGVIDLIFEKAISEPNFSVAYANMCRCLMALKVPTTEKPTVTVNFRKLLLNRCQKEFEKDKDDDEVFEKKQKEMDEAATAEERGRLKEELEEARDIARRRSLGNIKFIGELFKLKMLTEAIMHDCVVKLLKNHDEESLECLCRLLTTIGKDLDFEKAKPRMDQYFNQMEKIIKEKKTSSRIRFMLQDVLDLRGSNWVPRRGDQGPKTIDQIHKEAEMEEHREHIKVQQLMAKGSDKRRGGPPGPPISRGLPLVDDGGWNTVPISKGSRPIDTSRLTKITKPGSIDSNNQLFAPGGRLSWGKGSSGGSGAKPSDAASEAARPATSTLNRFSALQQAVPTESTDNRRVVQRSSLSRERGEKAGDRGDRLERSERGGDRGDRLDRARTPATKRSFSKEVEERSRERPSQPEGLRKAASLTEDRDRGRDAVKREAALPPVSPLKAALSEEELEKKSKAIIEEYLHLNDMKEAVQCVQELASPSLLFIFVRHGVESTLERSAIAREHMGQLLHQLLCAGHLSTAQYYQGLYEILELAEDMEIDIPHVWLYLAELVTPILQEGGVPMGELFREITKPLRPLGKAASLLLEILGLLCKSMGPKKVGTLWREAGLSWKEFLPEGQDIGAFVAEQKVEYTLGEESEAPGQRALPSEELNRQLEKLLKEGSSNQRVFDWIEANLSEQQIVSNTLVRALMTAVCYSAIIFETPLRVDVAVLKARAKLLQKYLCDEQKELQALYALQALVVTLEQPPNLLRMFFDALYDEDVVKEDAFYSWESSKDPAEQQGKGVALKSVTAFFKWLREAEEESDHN
Mcl1-Bid inh: Mcl-1/Bid interaction inhibition. TR-FRET Mcl-1/Bid-Dy647 peptide binding, 1536-well. hit rate 0.97% among 220,000. Q07820. inhibition, % at 21.7 µM;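 active means compounds that cut the binding signal by more than half at the single screening dose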;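 further: His-tagged Mcl-1 with europium anti-His antibody binding Bid BH3 peptide; 0% = Mcl-1 plus peptide wells and 100% = peptide-only wells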
Mcl1 Noxa PPI: Mcl-1/Noxa interaction inhibition. Q07820. TR-FRET Mcl-1/Noxa peptide binding, 2 h. inhibition, % at 21.7 µM. hit rate 1.5% among 220,000. AID 1022;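 active means compounds that cut the protein-peptide binding signal by more than 50% relative to plate controls in a single-dose test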;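 further: His-tagged Mcl-1 with rhodamine Noxa BH3 peptide and terbium anti-His antibody; 0% = Mcl-1 plus Noxa peptide wells and 100% = peptide-only wells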
Hck-Nef confirm: Hck-Nef kinase inhibition, confirmation; shares compounds with Hck-Nef inh; Recombinant Hck-YEEI:Nef, Z-Lyte FRET kinase assay; calls only at 10 µM; hit rate 28% among 1,300;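 active means average inhibition of at least 50%, with Z-scores no higher than 3 in both the phospho-tyrosine peptide and fluorescence counterscreens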
Numbers without * were called inactive; i = inactive; nt = no result given; + = active, no number; [ ] = remark or other dose. In the library only some 3.5% were active in any assay of this set; here they are far more common.

SMILES	Mcl-1 Bim block	Hck-Nef inh	14-3-3 Bad PPI	eIF4E-4G inh	Mcl1-Bid inh	Mcl1 Noxa PPI	others
COc1ccc(-c2cc(=O)c3c(O)c(OC)c(O)cc3o2)cc1	-1.0	67.4*	-2.4	-2.0	-0.5	6.9	Hck-Nef confirm=i
N#CC(c1ccccn1)c1ncc(C(F)(F)F)cc1Cl (stereo not drawn)	-2.0	-13.9	-5.6	-7.7	-21.3	-0.1
CCCCN(C)S(=O)(=O)c1ccc(C(=O)N=c2sc3cc(NC(C)=O)ccc3n2C)cc1	-29.0	12.8	61.5	22.2	69.7*	28.6
O=C(OCc1nnn(Cc2ccccc2)c1-c1c(COC(=O)c2ccccc2)nnn1Cc1ccccc1)c1ccccc1	nt	23.0	8.7	0.7	-26.5	-35.7
CCCCC(=O)N1C/C=C\C(c2ccc(OC)cc2)N(Cc2ccc(F)cc2)C(=O)C1 (stereo not drawn)	nt	28.6	3.1	-0.6	-30.4	-12.0
O=C(O)c1ccc2nc(-c3ccco3)c(-c3ccco3)nc2c1	5.0	51.8*	21.6	11.6	-9.5	80.4*	Hck-Nef confirm=i
COc1ccc(S(=O)(=O)n2nc(OC(=O)c3c(-c4ccccc4Cl)noc3C)cc2N)cc1	0.0	6.3	0.2	0.4	-22.6	18.1
CCC1=NN2C(=N)/C(=C/c3c(C)nn(-c4ccccc4)c3Cl)C(=O)N=C2S1	-2.0	9.8	-0.3	23.2	-65.3	13.3
CCN1CCN(C(=O)C23CCC(C)(C(=O)C2Br)C3(C)C)CC1 (stereo not drawn)	nt	21.9	6.9	-8.4	-13.1	6.5
Cc1cccc(OCC(=O)Nc2ccccc2-c2ccccc2)c1	-5.0	3.9	-4.1	16.3	-18.4	18.8
COc1ccc(N(CC(=O)Nc2nccs2)S(=O)(=O)c2c(C)[nH]c(=O)[nH]c2=O)cc1	-1.0	11.6	1.2	0.3	7.4	22.0
CC(=O)c1cccc(NC(=O)Nc2cc3sccc3n2C)c1	0.0	14.4	-4.2	5.0	-31.6	70.9*
Cn1c(SCC(=O)N2CCOCC2)nnc1-c1cccc(NC(=O)c2ccccc2)c1	1.0	2.7	11.6	0.2	-0.6	1.6
Oc1cccc(Nc2nc(O)c(/C=C3\C=Nc4ccccc43)s2)c1	nt	88.2*	73.1*	1.3	-55.1	62.3*	Hck-Nef confirm=+
Cc1ccccc1-c1nc2ccccc2[nH]1	-7.0	7.0	-3.7	0.8	2.1	-9.2
CCOC(=O)N1CCN(Cc2cn3ccccc3n2)CC1	-6.0	-12.6	61.7	4.3	56.1*	8.2
N#CC1=C(N)Oc2cc(N)ccc2C1C1CCCCC1 (stereo not drawn)	-2.0	50.7*	-8.9	1.9	-1.9	10.2	Hck-Nef confirm=i
Cc1ccc(C)c(NC(=O)c2cnn3ccccc23)c1	2.0	67.3*	9.7	-2.8	-21.9	-10.7	Hck-Nef confirm=+
Cc1ccc(C(=O)NC(=S)Nc2ccc(-c3ccc(CO)o3)cc2)cc1	-1.0	61.0*	-10.8	2.2	13.1	25.6	Hck-Nef confirm=i
O=C1C=C(N2CCCCC2)C2(CCCCC2)O1	1.0	-20.3	-5.9	-0.1	-6.3	14.6
CC(C)C(C(=O)O)N1C(=O)/C(=C/C=C/c2ccco2)SC1=S (stereo not drawn)	0.0	83.1*	70.9*[fluorescence artefact?]	45.8*	97.9*	102.3*	Hck-Nef confirm=i
Cc1ccc(-c2nc3ccccc3[nH]2)cc1NC(=O)c1sc2cc(Cl)ccc2c1Cl	-7.0	73.1*	11.1	-4.1	10.9	-9.8	Hck-Nef confirm=i
O=C(Nc1ccc(O)c(-c2nc3ccccc3s2)c1)c1cccs1	0.0	0.5	-20.0	24.1	-56.0	-217.0
O=C(O)CC(c1cccc([N+](=O)[O-])c1)N1Cc2ccccc2C1=O (stereo not drawn)	-3.0	-5.4	3.5	2.6	14.2	7.2
CCn1c(SCC(=O)Nc2ccc(-c3nc4ccc(C)cc4s3)cc2)nnc1-c1ccccc1	-5.0	61.6*	91.0*[fluorescence artefact?]	4.8	65.8*	65.7*	Hck-Nef confirm=+
SMILES	Mcl-1 Bim block	Hck-Nef inh	14-3-3 Bad PPI	eIF4E-4G inh	Mcl1-Bid inh	Mcl1 Noxa PPI	others
CC(=O)c1c(C)[nH]c(C(=O)CSc2nnc(-c3ccccc3)n2Cc2ccc3c(c2)OCO3)c1C	-2.0	63.5*	-6.5	-2.4	26.6	21.7	Hck-Nef confirm=i
O=C(O)c1ccc(-c2ccc(/C=C3\NC(=O)N(Cc4ccc(Cl)cc4)C3=O)o2)cc1Cl	2.0	52.5*	12.7	13.1	6.5	56.4*	Hck-Nef confirm=i
CCCCCCc1cc2cc(C(=O)NC)c(=N)oc2cc1O	0.0	51.0*	nt	nt	nt	nt	Hck-Nef confirm=i
CCOc1cc(C2c3c(oc4ccccc4c3=O)C(=O)N2c2nccs2)ccc1O (stereo not drawn)	nt	84.5*	26.6	2.8	55.7*	-30.6	Hck-Nef confirm=i
O=c1/c(=C\c2cc([N+](=O)[O-])cc([N+](=O)[O-])c2O)sc2nc3ccccc3n12	-1.0	70.8*	75.0*	30.4*	91.2*	105.2*	Hck-Nef confirm=+
COc1cc(-c2cc(=O)c3c(O)cc(O)cc3o2)ccc1O	4.0	54.3*	-3.4	1.6	-9.9	43.3	Hck-Nef confirm=i
COc1cc(/C=C/[N+](=O)[O-])ccc1OCc1cccc(C(=O)O)c1	-1.0	62.2*	63.2	6.6	-2.7	59.8*	Hck-Nef confirm=i
O=C(C1=C(O)C(=O)N(CCc2ccccc2)C1c1cccs1)c1ccco1 (stereo not drawn)	1.0	32.1	0.2	-2.7	-4.3	9.8
N=c1sccn1CC(=O)NCCc1ccc(Cl)cc1Cl	0.0	-0.1	14.5	-3.1	41.3	51.2*
Cn1cc(/C=C(\C#N)C(=O)Nc2cccc([N+](=O)[O-])c2)c2ccccc21	3.0	61.6*	69.1	11.4	51.9*	28.9	Hck-Nef confirm=i
Cc1nc(/C(=N/O)C(N)=O)cs1	nt	6.7	-3.3	-4.6	-15.6	-5.3
COc1cc(-c2cc(=O)c3c(O)c(OC)c(OC)cc3o2)cc(OC)c1O	nt	98.4*	2.1	-18.6	-65.5	-11.0	Hck-Nef confirm=+
CCn1c(SCC(=O)Nc2nc3ccccc3s2)nnc1-c1ccc(Br)cc1	-3.0	-1.1	7.3	-23.7	16.0	8.9
O=C(COc1ccc2ccccc2c1)Nc1cccc2c1C(=O)NC2=O	-3.0	59.7*	65.6	12.9	59.7*	-119.5
CCN1C(=O)/C(=C\c2cn(-c3ccccc3)nc2-c2cccnc2)SC1=S	0.0	59.9*	77.9*	14.7	56.5*	4.1	Hck-Nef confirm=i
CCN(C(=O)CSc1nc2nc(C)cc(C)n2n1)C1CCS(=O)(=O)C1 (stereo not drawn)	0.0	26.2	-7.6	0.1	1.6	4.8
CCOCCCNC(=O)CN(c1cc([N+](=O)[O-])ccc1OC)S(C)(=O)=O	-2.0	14.6	15.4	10.7	23.8	-1.0
O=c1c(Cl)c(N2CCN(S(=O)(=O)c3ccc(F)cc3)CC2)cnn1-c1cccc(Cl)c1	-4.0	-1.3	-34.4	-72.0	-10.5	-22.9
Cc1cc(O)c(C(=O)/C=C/c2cccc([N+](=O)[O-])c2)c(=O)o1	nt	107.6*	-7.3	1.4	-8.1	31.2	Hck-Nef confirm=i
